Measured values: PubChem BioAssay (NCATS)
Values joined by “and” are separate entries in the source; they are usually repeats but may differ in a detail not shown here. Equal values may be shown once. Results filed as inconclusive are left out. Active and inactive are the calls of the source. Unless noted, the call rests on the fitted dose curve; in most records, active means well fitted cell-killing curve with a large enough effect; inconclusive means small, poorly fitted or top-dose-only effect; inactive means flat fitted curve, though single readings scatter.

How the values were obtained:
[1] = Cell Viability - LYMP2-006 (AID 978);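 further: cells exposed to compound for 24 hours; on the % scale 0 is the no-effect control and ±100 the full control effect; nearly all actives have a fitted effect of over 60% in size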
In short: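 Human lymphoblastoid cells (LYMP2-006), 2500/well in complete medium, were treated with compound for 24 hr at 37 C. Cellular ATP was read by CellTiter-Glo luminescence after 30 min, and AC50 values came from Hill-equation fits of concentration-response data.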

[2] = Cell Viability - LYMP2-007 (AID 979);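 further: cells exposed to compound for 24 h before reading; 0% = DMSO only and the negative end = 92 µM tetraoctylammonium bromide; nearly all actives have a fitted effect of over 60% in size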
In short: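 qHTS cytotoxicity: 2500 cells/well, 5 hr 37 C settle, compound 24 hr 37 C, CellTiter-Glo 30 min RT, luminescence. Decrease in ATP = toxicity. AC50 by standard Hill equation; tetraoctylammonium bromide positive control.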

[3] = Cell Viability - LYMP2-008 (AID 980); further: on the % scale 0 is the no-effect control and ±100 the full control effect; nearly all actives have a fitted effect of over 60% in size
In short: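 Luminescent ATP read-out (CellTiter-Glo, 30 min RT) after 24 hr compound exposure at 37 C of human lymphoblastoid cells in complete medium. Decrease in ATP taken as cytotoxicity; AC50 derived by standard Hill fit of qHTS concentration-response data.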

[4] = Cell Viability - LYMP2-010 (AID 981);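 further: cells exposed to compound for 24 hours at 37 °C; on the % scale 0 is the no-effect control and ±100 the full control effect; nearly all actives have a fitted effect of over 55% in size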
In short: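 qHTS cytotoxicity, 1536-well: 2500 cells/well, 5 hr settle, 24 hr compound at 37 C, CellTiter-Glo 30 min RT, luminescence read. Decrease in ATP = toxicity; AC50 via standard Hill equation. Positive control tetraoctylammonium bromide.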

[5] = Cell Viability - LYMP2-012 (AID 982);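 further: cellular ATP by luciferase luminescence where a drop means cytotoxicity; cells exposed to compound for one day before reading; 0% = DMSO only and full loss = 92 µM tetraoctylammonium bromide; nearly all actives have a fitted effect of over 55% in size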
[6] = Cell Viability - LYMP2-014 (AID 983);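 further: plate controls were DMSO only for no effect and 92 µM tetraoctylammonium bromide for full effect; nearly all actives have a fitted effect of over 50% in size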
In short: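 2500 cells/well, 5 hr 37 C; cpd 24 hr 37 C, complete medium; CellTiter-Glo 30 min RT, luminescence; ATP loss = toxicity; AC50 via Hill eqn; tetraoctylammonium bromide positive control.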

[7] = Cell Viability - LYMP2-016 (AID 984);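 further: cells exposed to compound for 24 hours at 37 °C; on the % scale 0 is the no-effect control and ±100 the full control effect; nearly all actives have a fitted effect of over 55% in size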
In short: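 Human lymphoblastoid LYMP2-016 cells, 2500 per well, treated with compounds for 24 h at 37 C. Viability read as intracellular ATP by CellTiter-Glo luminescence after 30 min at room temperature; AC50 from Hill fits of concentration-response.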

[8] = Cell Viability - LYMP2-018 (AID 985);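 further: plate controls were DMSO only for no effect and tetraoctylammonium bromide at 92 µM for full effect; nearly all actives have a fitted effect of over 50% in size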
In short: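 2500 cells/well; 5 hr 37 C; cmpd 24 hr 37 C, complete medium; CellTiter-Glo 30 min RT; luminescence. Tetraoctylammonium bromide positive control. AC50 via Hill fit.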

[9] = Cell Viability - LYMP2-020 (AID 986);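 further: plate controls were DMSO only for no effect and tetraoctylammonium bromide at 92 µM for full effect; nearly all actives have a fitted effect of over 55% in size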
In short: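 qHTS, 2500 cells/well; 5 hr then 24 hr compound exposure, 37 C; CellTiter-Glo luminescence after 30 min RT; ATP decrease taken as cytotoxicity; AC50 via Hill equation; tetraoctylammonium bromide positive control.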

[10] = Cell Viability - LYMP2-022 (AID 987)
In short: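 Luminescent ATP read-out (CellTiter-Glo, 30 min, RT) after 24 hr, 37 C compound exposure of 2500 human lymphoblastoid cells/well in complete medium. Cytotoxicity taken as concentration-dependent ATP loss; AC50 from standard Hill equation.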

[11] = Cell Viability - LYMP2-024 (AID 988);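 further: plate controls were DMSO only for no effect and 92 µM tetraoctylammonium bromide for full effect; nearly all actives have a fitted effect of over 60% in size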
In short: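 ATP-based luminescence (CellTiter-Glo, 30 min RT) after 24 h compound exposure at 37 C of 2500 lymphoblastoid cells/well; decrease in ATP taken as cytotoxicity. qHTS concentration-response fitted to standard Hill equation for AC50.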

[12] = Cell Viability - LYMP2-026 (AID 989); further: on the % scale 0 is the no-effect control and ±100 the full control effect; nearly all actives have a fitted effect of over 50% in size
In short: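 qHTS cytotoxicity: 2500 cells/well, 5 hr 37 C, compound 24 hr 37 C, CellTiter-Glo 30 min RT, luminescence. Tetraoctylammonium bromide positive control. AC50 via standard Hill fit.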

[13] = Cell Viability - LYMP1-002 - Assay at 24 hr (AID 993); further: on the % scale 0 is the no-effect control and ±100 the full control effect
In short: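 CellTiter-Glo luminescence (intracellular ATP) after 24 h compound exposure, 37 C, in LYMP1-002 human lymphoblastoid cells; decreased ATP taken as cytotoxicity. AC50 from standard Hill fit of concentration-response curves.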

[14] = Cell Viability - LYMP1-002 - Assay at 40 hr (AID 994)
In short: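 qHTS cytotoxicity; 2500 cells/well, 5 hr 37 C settle, compound 40 hr 37 C. CellTiter-Glo, 30 min RT, luminescence (ATP). Concentration-response, Hill fit → AC50. Pos. ctrl tetraoctylammonium bromide.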

[15] = qHTS Assay for Lipid Storage Modulators (AID 1519; calls by dose curve; on activity change, negative = inhibition: on the % scale 0 is the no-effect control and ±100 the full control effect); details: Drosophila S3 cells, BODIPY lipid droplet/cell ratio, laser cytometry, cells loaded with oleic acid
In short: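 Cells seeded at 5,000 per well were treated with compounds over a concentration series and loaded with oleic acid (400 uM, as added). Lipid droplet fluorescence (488 nm excitation, 500-530 nm channel) was read by laser-scanning cytometry and normalized to 20 uM Triacsin C.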

[16] = measured here: cell count channel max response
[17] = measured here: lipid channel max response

| Structure (SMILES) | outcome [1] | outcome [2] | outcome [3] | outcome [4] | outcome [5] | outcome [6] | outcome [7] | outcome [8] | outcome [9] | outcome [10] | outcome [11] | outcome [12] | outcome [13] | outcome [14] | activity change, negative = inhibition ([15]; at 57.5 µM (top of the series)) | max response [15, 16] | max response [15, 17] | activity change, negative = inhibition ([15]; at 25.7 µM (top of the series)) |
| --- | --- | --- | --- | --- | --- | --- | --- | --- | --- | --- | --- | --- | --- | --- | --- | --- | --- | --- |
| CCCC(O)C(CC)CO (centres undefined) | inactive | inactive | inactive | inactive | inactive | inactive | inactive | inactive | inactive | inactive | inactive | inactive | inactive | inactive |  |  |  |  |
| CCCCCC(N)=O | inactive | inactive | inactive | inactive | inactive | inactive | inactive | inactive | inactive | inactive | inactive | inactive | inactive | inactive |  |  |  |  |
| Cc1cc(=O)[nH]c(=S)[nH]1 | inactive | inactive | inactive | inactive | inactive | inactive | inactive | inactive | inactive | inactive | inactive | inactive | inactive | inactive |  |  |  |  |
| CCCCCCCC(=O)OCC(COC(=O)CCCCCCC)OC(=O)CCCCCCC | inactive | inactive | inactive | inactive | inactive | inactive | inactive | inactive | inactive | inactive | inactive | inactive | inactive | inactive |  |  |  |  |
| CC(=O)Nc1ccc(C(=O)O)cc1 | inactive | inactive | inactive | inactive | inactive | inactive | inactive | inactive | inactive | inactive | inactive | inactive | inactive | inactive |  |  |  |  |
| O=C(O)CCCCC1CCSS1 (centres undefined) | inactive | inactive | inactive | inactive | inactive | inactive | inactive | inactive | inactive | inactive | inactive | inactive | inactive | inactive | 3.99% (inactive) | 11.5% | 16.4% |  |
| Cc1cc(C)nc(NS(=O)(=O)c2ccc(N)cc2)n1 | inactive | inactive | inactive | inactive | inactive | inactive | inactive | inactive | inactive | inactive | inactive | inactive | inactive | inactive | 8.29% (inactive) | -2.08% and -9.55% | -2.98% and 1.72% | 1% (inactive) |
| Nc1ccc(S(=O)(=O)c2ccc(N)cc2)cc1 | inactive | inactive | inactive | inactive | inactive | inactive | inactive | inactive | inactive | inactive | inactive | inactive | inactive | inactive |  | 4.2% | 4.3% | -0.694% (inactive) |
| CCN(CC)C(=O)c1cccc(C)c1 | inactive | inactive | inactive | inactive | inactive | inactive | inactive | inactive | inactive | inactive | inactive | inactive | inactive | inactive | 7.23% (inactive) | 15.5% | 28.9% |  |
